A selection: hits, their analogues and other compounds. The true share with any hit is near 11%.
G9a block – G9a (human) methyltransferase inhibition | Q96KQ7 | G9a H3K9 monomethylation, AlphaScreen, 2 h | Potency, µM (top dose mostly 102 µM), usual class: inhibitors | 350,000 compounds, 8.8% hits | AID 504332; note: nearly all actives have a fitted effect of over 75% in size
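Quantitative HTS format: methyltransferase activity on a biotin-tagged H3K9 peptide is measured by AlphaScreen, using a rabbit anti-monomethyl-H3K9 antibody with streptavidin donor and anti-IgG acceptor beads. Final levels are 20 nM enzyme, 500 nM peptide, 20 uM SAM; 2 h RT.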
BAZ2B inh – BAZ2B (human) inhibition; AlphaScreen BAZ2B-H3K14Ac peptide displacement; Potency, µM (titrated, usually from 114 µM), most hits filed as inhibitors; 360,000 compounds, 4.4% hits; note: nearly all actives have a fitted effect of over 60% in size
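Protein-peptide AlphaScreen: BAZ2B 50 nM, b-H3K14Ac 50 nM, 1x PBS pH 7.4 + 0.01% Tween-20. Preincubation 30 min RT; cpd 30 min RT (top 110 uM); beads 20 min RT, light-protected.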
HP1b binding inh – inhibitors of HP1-beta chromodomain binding to methylated histone tails. AlphaScreen HP1-beta / biotin-H3K9me3 peptide binding. Potency, µM (doses to about 114 µM), hits mostly inhibitors. 390,000 compounds, 0.56% hits. AID 540317; note: nearly all actives have a fitted effect of over 70% in size
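AlphaScreen: HP1-beta (50 nM) preformed 30 min with biotin-H3(1-18)K9me3 peptide (50 nM) in PBS pH 7.4, 0.01% Tween-20. Compound added for 30 min at RT, then streptavidin donor/nickel chelate acceptor beads (10 ug/mL) for 30 min.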
JMJD2A Tudor inh – JMJD2A Tudor domain (human) inhibition. O75164. AlphaScreen JMJD2A-Tudor / H3K4me3 peptide binding. Potency, µM (titrated, usually from 114 µM), most hits filed as inhibitors. 390,000 compounds, 4.4% hits. AID 504339; note: nearly all actives have a fitted effect of over 50% in size
L3MBTL1 block – L3MBTL1 (human) inhibition; Q9Y468; AlphaScreen L3MBTL1–H3K9me1 peptide binding; Potency, µM (titrated, usually from 57.1 µM), most hits filed as inhibitors; 230,000 compounds, 0.66% hits; AID 485360; note: nearly all actives have a fitted effect of over 60% in size
Target sequence (Q9Y468 whole entry, looked up): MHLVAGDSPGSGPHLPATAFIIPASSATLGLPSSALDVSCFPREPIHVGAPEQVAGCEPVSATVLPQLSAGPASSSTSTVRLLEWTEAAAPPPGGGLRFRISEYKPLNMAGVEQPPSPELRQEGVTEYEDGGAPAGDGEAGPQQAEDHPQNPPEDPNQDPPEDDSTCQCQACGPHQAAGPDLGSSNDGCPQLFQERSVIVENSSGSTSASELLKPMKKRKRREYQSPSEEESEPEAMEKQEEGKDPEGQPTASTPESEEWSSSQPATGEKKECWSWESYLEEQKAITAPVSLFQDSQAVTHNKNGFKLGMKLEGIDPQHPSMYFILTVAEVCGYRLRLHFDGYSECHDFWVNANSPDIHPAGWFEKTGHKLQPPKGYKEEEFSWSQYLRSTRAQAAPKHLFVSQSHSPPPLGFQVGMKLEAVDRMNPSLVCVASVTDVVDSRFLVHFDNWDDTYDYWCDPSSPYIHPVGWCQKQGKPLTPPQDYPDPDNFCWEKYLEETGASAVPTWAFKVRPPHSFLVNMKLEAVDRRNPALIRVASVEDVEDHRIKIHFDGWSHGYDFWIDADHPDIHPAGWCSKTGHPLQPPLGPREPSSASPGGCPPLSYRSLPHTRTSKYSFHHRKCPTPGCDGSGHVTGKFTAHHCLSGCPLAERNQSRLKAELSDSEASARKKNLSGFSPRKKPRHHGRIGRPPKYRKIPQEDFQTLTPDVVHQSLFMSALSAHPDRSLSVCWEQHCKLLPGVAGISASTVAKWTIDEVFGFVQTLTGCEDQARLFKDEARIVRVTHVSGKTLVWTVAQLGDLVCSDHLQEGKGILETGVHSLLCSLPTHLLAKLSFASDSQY
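Read-out is AlphaScreen signal from streptavidin donor and nickel chelate acceptor beads (10 ug/mL final each) bridging L3MBTL1 (50 nM) and biotinylated K9-monomethylated H3(1-15) peptide (75 nM), after 30 min compound exposure at room temperature.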
Hits are given with their value; [ ] = remark or other dose. Calls come from the whole dose curve; as a rule, active = well fitted inhibition curve with a large enough effect; inconclusive = small, poorly fitted or top-dose-only effect; inactive = no such curve, though single readings can be large or run the other way.

`COc1cccc(N2CCN(C(=O)c3ccc(C)c(NC(=O)c4nsc5ccccc45)c3)CC2)c1` gave G9a block inactive, BAZ2B inh inactive, HP1b binding inh inactive and JMJD2A Tudor inh inactive.
Screening S=c1[nH]nc(C2CCCCC2)n1/N=C/c1ccccc1Br returned G9a block 7.1µM, BAZ2B inh inactive, HP1b binding inh inconclusive and JMJD2A Tudor inh 18µM.
Screening COc1ccc2oc(=O)c(C(=O)Nc3ccccc3-c3ccccc3)cc2c1 returned G9a block inactive[12.7 µM], BAZ2B inh inactive, HP1b binding inh inactive and JMJD2A Tudor inh inactive.
CCOC(=O)c1c(C2COc3ccccc3O2)csc1NC(=O)c1ccccc1 (centres undefined) was read as G9a block inactive[12.7 µM], BAZ2B inh inactive, HP1b binding inh inactive and JMJD2A Tudor inh inactive.
`Cc1cc(/C=N/Nc2nc(N3CCOCC3)nc(N3CCOCC3)n2)c(C)n1-c1ccccc1` gave G9a block inactive, HP1b binding inh inconclusive and JMJD2A Tudor inh inconclusive.
For COc1ncc2nc(CCc3ccccc3)c(=O)n(Cc3cccs3)c2n1 the results were G9a block inactive[12.7 µM].
`CNCCN(C)c1nc(-c2cccs2)nc2ccccc12` gave HP1b binding inh inactive and JMJD2A Tudor inh inactive.
O=C(O)c1cc(-c2cccnc2)nn1-c1ccccn1 was read as G9a block 28µM, BAZ2B inh inconclusive, HP1b binding inh inactive, JMJD2A Tudor inh inactive and L3MBTL1 block inactive.
Cc1ccc(C2=NOC(=O)/C2=C\c2ccccc2)cc1 was read as HP1b binding inh inactive and JMJD2A Tudor inh inactive.
For COc1ccc(-n2cc(C(=O)O)c(=O)cc2C)cc1 the results were G9a block 45µM, BAZ2B inh inconclusive, HP1b binding inh inactive, JMJD2A Tudor inh inconclusive and L3MBTL1 block inactive.
Screening CCN1/C(=C/c2ccc3cc(C)ccc3[n+]2CC)Sc2cc(C)c(C)cc21 returned G9a block 14µM, BAZ2B inh 45µM, HP1b binding inh inconclusive, JMJD2A Tudor inh inconclusive and L3MBTL1 block inconclusive.
For CC1CCN(C(=S)NC(=O)C2CCCCC2)CC1 the results were G9a block inactive, BAZ2B inh inactive, HP1b binding inh inactive, JMJD2A Tudor inh inactive and L3MBTL1 block inactive.
`COC(=O)c1ccc(NC(=O)c2cc3cc4ccc(OC)c(Cl)c4nc3s2)cc1` gave G9a block inactive, BAZ2B inh inactive, HP1b binding inh inactive and JMJD2A Tudor inh inactive.
For O/N=C/c1ccc2cccc(OCc3ccccc3)c2n1 the results were G9a block 20µM, BAZ2B inh inactive, HP1b binding inh inactive and JMJD2A Tudor inh inactive.
Screening O=C(N/N=C\c1ccc(COc2ccc([N+](=O)[O-])cc2)o1)c1ccc(Cl)cc1 returned G9a block inactive, BAZ2B inh inactive, HP1b binding inh inactive and JMJD2A Tudor inh inactive.
`COc1ccccc1NC(=O)C1=C(C)Nc2nc(SCc3ccccc3)nn2C1c1cccnc1` (centres undefined) gave G9a block inactive, BAZ2B inh 79µM, HP1b binding inh inactive and JMJD2A Tudor inh inactive.
`C(=N\Nc1nc(-c2ccccc2)cs1)/c1ccco1` gave G9a block 12.6µM, BAZ2B inh 39.8µM, HP1b binding inh inconclusive, JMJD2A Tudor inh inconclusive and L3MBTL1 block inconclusive.
For CC1(C)C(=O)N(CC(=O)Nc2ccc(OC(F)(F)F)cc2)c2ccccc21 the results were G9a block inactive, BAZ2B inh inactive, HP1b binding inh inactive and JMJD2A Tudor inh inactive.
Screening COc1cc(CNCc2ccccn2)ccc1OCc1ccc(Cl)cc1 returned G9a block inactive, BAZ2B inh inconclusive, HP1b binding inh inactive, JMJD2A Tudor inh 25µM and L3MBTL1 block inactive.
COc1cc(C2C(C(C)=O)=C(O)C(=O)N2Cc2ccccc2)ccc1O (centres undefined) was read as G9a block 44.7µM, BAZ2B inh inactive, HP1b binding inh inactive and JMJD2A Tudor inh inactive.
Cc1c(C(=O)NCc2cccc(Cl)c2)sc2ncnc(N(C)C3CCCCC3)c12 was read as G9a block inactive, BAZ2B inh inactive, HP1b binding inh inactive and JMJD2A Tudor inh inactive.
For Cc1sc2ncnc(N(C)CCc3ccccn3)c2c1C the results were G9a block inactive, BAZ2B inh 25µM, HP1b binding inh 18µM and JMJD2A Tudor inh 1.4µM.
CC1=CN2C(=N)/C(=C/c3ccc(Sc4ccc(C)cc4)o3)C(=O)N=C2S1 was read as G9a block 25µM, BAZ2B inh 22µM, HP1b binding inh 28µM, JMJD2A Tudor inh inactive and L3MBTL1 block inconclusive.
O=C(O)c1ccc(N=NN2CCCC2)cc1 was read as G9a block 35µM, BAZ2B inh inactive, HP1b binding inh inactive and JMJD2A Tudor inh inactive.
For CCCNC(=S)Nc1ccc2nc(-c3ccccn3)c(-c3ccccn3)nc2c1 the results were G9a block 13µM, BAZ2B inh inactive, HP1b binding inh inactive, JMJD2A Tudor inh inactive and L3MBTL1 block inactive.
CCOc1ccc(C(=O)Nc2c(C(=O)Nc3ccccc3OC)oc3ccccc23)cc1OCC was read as G9a block inactive, BAZ2B inh inactive, HP1b binding inh inactive and JMJD2A Tudor inh inactive.
Screening CC(=O)c1sc(Nc2cccc3ccccc23)nc1C returned HP1b binding inh inactive and JMJD2A Tudor inh inactive.
CS(=O)(=O)c1ccc(Cl)c(NC(=O)COC(=O)CCCN2C(=O)c3cccc4cccc(c34)C2=O)c1 was read as G9a block inactive, BAZ2B inh inactive, HP1b binding inh inactive, JMJD2A Tudor inh inactive and L3MBTL1 block inactive.
For O=C(Nc1ccc(OC(F)(F)F)cc1)C1CCN(S(=O)(=O)c2ccc3[nH]c(=O)ccc3c2)CC1 the results were G9a block inactive, BAZ2B inh inactive, HP1b binding inh inactive and JMJD2A Tudor inh inactive.
Cc1ccc(N=Cc2c(O)c3ccccc3n(C)c2=O)cc1 was read as G9a block inactive[0.501 µM], BAZ2B inh inactive, HP1b binding inh inactive and JMJD2A Tudor inh inactive.
For CN1C=CC=C/C1=C1\SC(=S)N(c2ccccc2)C1=O the results were G9a block 18µM, BAZ2B inh inconclusive, HP1b binding inh inactive, JMJD2A Tudor inh inactive and L3MBTL1 block inactive.
O=C(N/N=C/c1cccc2ccccc12)c1cccc(F)c1 was read as BAZ2B inh inactive, HP1b binding inh inactive and JMJD2A Tudor inh inactive.
Screening CCn1c(-c2ccc(N(C)C)cc2)nc2ccccc21 returned G9a block 79µM, BAZ2B inh 50µM, HP1b binding inh inactive, JMJD2A Tudor inh inactive and L3MBTL1 block inactive.

Source: PubChem BioAssay (National Center for Advancing Translational Sciences (NCATS))
